Experimental data reported in PubChem BioAssay AID1159580 (chemical genetic matrix, 2015).
Hit rate of the full screen: of about 5,500 compounds, about 2,000 (36%) were called active. Another 18% or so got no clear call; they are omitted. Rule as the data show it: active = normalized growth mostly below about 0.91 (no sharp cut-off); inconclusive = no clear call, values can overlap the other calls; inactive = mostly above about 0.92. This is one part of the list.

Experiment: chemical genetic growth profiling, strain panel (AID 1159580);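 also: tested at 20 µM; growth read once vehicle control cultures reached saturation at 30 °C; 1 = growth at the plate median or of vehicle wells; lower values mean less growth of the strain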
Conditions: growth OD

Measured: normalized growth

CCNc1nc(Cl)nc(NC(C)C)n1
inactive: S. cerevisiae deletion strains, locus YJR075W, strain HOC1, active compounds read low 1.02 | S. cerevisiae deletion strains, locus YKL009W, strain mrt4, active compounds read low 1.03 | S. cerevisiae deletion strains, locus YKL068W, active compounds read low 1.02 | S. cerevisiae deletion strains, locus YKL085W, strain MDH1 (second series), active compounds read low 1.02 | S. cerevisiae deletion strains, locus YKL085W, strain MDH1, active compounds read low 1.02 | S. cerevisiae deletion strains, locus YKL160W, strain elf1, active compounds read low 1 | S. cerevisiae deletion strains, locus YKL190W, strain CNB1, active compounds read low 1.03 | S. cerevisiae deletion strains, locus YKR001C, strain vps1, active compounds read low 1.03 | S. cerevisiae deletion strains, locus YKR026C, strain gcn3, active compounds read low 0.991 | S. cerevisiae deletion strains, locus YKR091W, strain srl3, active compounds read low 1.01 | S. cerevisiae deletion strains, locus YLL001W, strain dnm1, active compounds read low 0.998 | S. cerevisiae deletion strains, locus YLL026W, active compounds read low 1 | S. cerevisiae deletion strains, locus YLL041C, strain sdh2, active compounds read low 1 | S. cerevisiae deletion strains, locus YLR027C, strain aat2, active compounds read low 0.996 | S. cerevisiae deletion strains, locus YLR039C, strain RIC1, active compounds read low 1.02 | S. cerevisiae deletion strains, locus YLR058C, strain SHM2, active compounds read low 1.02 | S. cerevisiae deletion strains, locus YLR102C, strain apc9, active compounds read low 1.02 | S. cerevisiae deletion strains, locus YLR113W, strain HOG1, active compounds read low 0.993 | S. cerevisiae deletion strains, locus YLR221C, strain rsa3, active compounds read low 1.01 | S. cerevisiae deletion strains, locus YLR258W, strain gsy2, active compounds read low 1.01 | S. cerevisiae deletion strains, locus YLR262C, strain YPT6 (second series), active compounds read low 1.01 | S. cerevisiae deletion strains, locus YLR262C, strain YPT6, active compounds read low 1.04 | S. cerevisiae deletion strains, locus YLR268W, strain sec22, active compounds read low 1.01 | S. cerevisiae deletion strains, locus YLR320W, strain mms22, active compounds read low 1.01 | S. cerevisiae deletion strains, locus YLR330W, strain CHS5, active compounds read low 1.02 | S. cerevisiae deletion strains, locus YLR342W, strain FKS1 (second series), active compounds read low 1.01 | S. cerevisiae deletion strains, locus YLR342W, strain FKS1, active compounds read low 1 | S. cerevisiae deletion strains, locus YLR357W, strain rsc2, active compounds read low 0.991 | S. cerevisiae deletion strains, locus YLR370C, strain arc18, active compounds read low 0.984 | S. cerevisiae deletion strains, locus YLR371W, strain rom2, active compounds read low 1.02 | S. cerevisiae deletion strains, locus YLR384C, strain iki3, active compounds read low 1.01 | S. cerevisiae deletion strains, locus YLR418C, strain cdc73, active compounds read low 1.04 | S. cerevisiae deletion strains, locus YML016C, strain PPZ1, active compounds read low 1.01 | S. cerevisiae deletion strains, locus YML032C, strain rad52, active compounds read low 1.03 | S. cerevisiae deletion strains, locus YML120C, strain ndi1, active compounds read low 1.02 | S. cerevisiae deletion strains, locus YML124C, strain tub3, active compounds read low 1.02 | S. cerevisiae deletion strains, locus YMR058W, strain fet3, active compounds read low 1.01 | S. cerevisiae deletion strains, locus YMR078C, strain ctf18, active compounds read low 1.01 | S. cerevisiae deletion strains, locus YMR125W, strain sto1, active compounds read low 0.977 | S. cerevisiae deletion strains, locus YMR129W, active compounds read low 1 | S. cerevisiae deletion strains, locus YMR205C, strain PFK2, active compounds read low 1.01 | S. cerevisiae deletion strains, locus YMR223W, strain ubp8, active compounds read low 1.02 | S. cerevisiae deletion strains, locus YMR231W, strain pep5, active compounds read low 0.996 | S. cerevisiae deletion strains, locus YMR263W, strain SAP30, active compounds read low 1.03 | S. cerevisiae deletion strains, locus YMR307W, strain GAS1, active compounds read low 1.09 | S. cerevisiae deletion strains, locus YNL067W, strain RPL9B, active compounds read low 1.02 | S. cerevisiae deletion strains, locus YNL071W, strain lat1, active compounds read low 1.01 | S. cerevisiae deletion strains, locus YNL128W, strain TEP1, active compounds read low 1.02 | S. cerevisiae deletion strains, locus YNL153C, strain GIM3, active compounds read low 1.01 | S. cerevisiae deletion strains, locus YNL183C, strain NPR1, active compounds read low 0.97 | S. cerevisiae deletion strains, locus YNL209W, strain ssb2, active compounds read low 1.01 | S. cerevisiae deletion strains, locus YNL233W, strain BNI4, active compounds read low 0.98 | S. cerevisiae deletion strains, locus YNL248C, strain rpa49, active compounds read low 0.994 | S. cerevisiae deletion strains, locus YNL250W, strain rad50, active compounds read low 1.01 | S. cerevisiae deletion strains, locus YNL271C, strain bni1, active compounds read low 1.02 | S. cerevisiae deletion strains, locus YNL298W, strain CLA4, active compounds read low 1.02 | S. cerevisiae deletion strains, locus YNL307C, strain MCK1, active compounds read low 1.02 | S. cerevisiae deletion strains, locus YNL322C, strain KRE1 (second series), active compounds read low 1 | S. cerevisiae deletion strains, locus YNL322C, strain KRE1, active compounds read low 1.02 | S. cerevisiae deletion strains, locus YNR049C, strain mso1, active compounds read low 1 | S. cerevisiae deletion strains, locus YNR052C, strain pop2, active compounds read low 1.04 | S. cerevisiae deletion strains, locus YOL006C, strain TOP1, active compounds read low 1.04 | S. cerevisiae deletion strains, locus YOL012C, strain htz1 1.05 | S. cerevisiae deletion strains, locus YOL147C, strain pex11, active compounds read low 1.01 | S. cerevisiae deletion strains, locus YOR001W, strain rrp6, active compounds read low 0.998 | S. cerevisiae deletion strains, locus YOR061W, strain CKA2, active compounds read low 1.02 | S. cerevisiae deletion strains, locus YOR069W, strain VPS5, active compounds read low 1.01 | S. cerevisiae deletion strains, locus YOR070C, strain gyp1, active compounds read low 1.01 | S. cerevisiae deletion strains, locus YOR080W, strain dia2, active compounds read low 0.995 | S. cerevisiae deletion strains, locus YOR083W, strain WHI5, active compounds read low 1 | S. cerevisiae deletion strains, locus YOR106W, strain vam3, active compounds read low 1.04 | S. cerevisiae deletion strains, locus YOR136W, strain idh2, active compounds read low 1.02 | S. cerevisiae deletion strains, locus YOR144C, strain elg1, active compounds read low 1.02 | S. cerevisiae deletion strains, locus YOR184W, strain ser1, active compounds read low 1.03 | S. cerevisiae deletion strains, locus YOR231W, strain MKK1, active compounds read low 0.997 | S. cerevisiae deletion strains, locus YOR265W, strain rbl2, active compounds read low 1 | S. cerevisiae deletion strains, locus YOR270C, strain vph1, active compounds read low 0.975 | S. cerevisiae deletion strains, locus YOR290C, strain snf2, active compounds read low 1.01 | S. cerevisiae deletion strains, locus YOR316C, strain cot1, active compounds read low 1.03 | S. cerevisiae deletion strains, locus YPL051W, strain arl3, active compounds read low 0.98 | S. cerevisiae deletion strains, locus YPL055C, strain LGE1, active compounds read low 1.03 | S. cerevisiae deletion strains, locus YPL078C, strain atp4, active compounds read low 0.977 | S. cerevisiae deletion strains, locus YPL106C, strain sse1, active compounds read low 1.03 | S. cerevisiae deletion strains, locus YPL240C, strain hsp82, active compounds read low 1.01 | S. cerevisiae deletion strains, locus YPL241C, strain CIN2, active compounds read low 1.03 | S. cerevisiae deletion strains, locus YPL256C, strain CLN2, active compounds read low 0.996 | S. cerevisiae deletion strains, locus YPR119W, strain clb2, active compounds read low 1.01 | S. cerevisiae deletion strains, locus YPR141C, strain kar3, active compounds read low 1.03 | S. cerevisiae deletion strains, locus YPR163C, strain tif3, active compounds read low 1.03 | S. cerevisiae deletion strains, locus YPR167C, strain met16, active compounds read low 1.02 | S. cerevisiae deletion strains, strain wtn01, active compounds read low 1.02 | S. cerevisiae strains, strain wild type, active compounds read low 1.02
